Source: PubChem
Sampled rows, rich in hits. Any-hit rate of the full collection: about 4%.
Mtb betalactam: beta-lactam sensitization of Mtb H37Rv | M. tuberculosis H37Rv growth with meropenem, percent inhibition | inhibition, % at 25 µM | 0.27% of 330,000 active | AID 434955; call rule not given here;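 note: growth measured after seven days incubation then overnight dye step; 0% = bacteria only wells and 100% = bacteria with antibiotic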
Mtb FBA inh: inhibits M. tuberculosis FBA enzyme. P9WQA3. purified M. tuberculosis FBA, fluorescence read-out. inhibition, % at 1 µM. 2.3% of 360,000 active;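 note: 0% = vehicle and 100% = reference inhibitor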
GDH-TPI counter-1: GDH-TPI coupled enzyme inhibition counter-screen; GDH-TPI coupled enzyme counterscreen, NADH absorbance; inhibition, % at 4.8 µM; 1.2% of 360,000 active; in the data active = inhibition above about 30%;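 note: 0% = DMSO wells and 100% = wells lacking the enzyme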
UGM FP inh: inhibitors of M. tuberculosis UDP-galactopyranose mutase; purified UGM, fluorescence polarization probe displacement; inhibition, % at 10 µM; 0.06% of 320,000 active; in the data active = inhibition above about 10%, passing the limit was not always enough
RecA intein inh: Mtb RecA intein splicing inhibition | 0.75% of 290,000 active | inhibition, % (concentration not given with the values) | P9WHJ3 | cell-free RecA intein splicing, fluorescence; in the data active = inhibition above about 30%;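 note: 0% = vehicle wells and 100% = reference inhibitor control wells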
Rv3671c inh: inhibits the M. tuberculosis serine protease Rv3671c; AID 2606; P9WHR9; 0.048% of 320,000 active; inhibition, % at 5.96 µM; in the data active = inhibition above about 38%;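 note: extracellular domain of Rv3671c used as enzyme; 0% = enzyme with DMSO and 100% = no enzyme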
Target sequence (P9WHR9 whole entry, looked up, the tested form may be a part): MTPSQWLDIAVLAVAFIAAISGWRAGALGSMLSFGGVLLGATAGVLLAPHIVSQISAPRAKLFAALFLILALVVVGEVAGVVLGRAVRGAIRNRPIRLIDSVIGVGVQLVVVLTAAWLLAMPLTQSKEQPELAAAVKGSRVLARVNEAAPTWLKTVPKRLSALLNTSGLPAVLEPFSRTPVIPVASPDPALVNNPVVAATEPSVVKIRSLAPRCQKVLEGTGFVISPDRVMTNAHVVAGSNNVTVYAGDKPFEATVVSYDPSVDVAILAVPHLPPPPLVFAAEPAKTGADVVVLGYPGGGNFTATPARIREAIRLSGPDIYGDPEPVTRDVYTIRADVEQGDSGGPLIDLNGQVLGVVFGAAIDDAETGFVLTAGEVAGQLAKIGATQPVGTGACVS
Mtb FBA confirm: Mtb FBA inhibition, confirmed; shares compounds with Mtb FBA inh; purified M. tuberculosis FBA, fluorescence read-out; inhibition, % at 1 µM; 78% of 5,600 active; AID 651616;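 note: 0% = vehicle wells and 100% = reference inhibitor wells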
GDH-TPI counter-2: GDH-TPI inhibition counter-screen for FBA inhibitors; shares compounds with Mtb FBA inh; GDH-TPI coupled enzyme counterscreen, fluorescence; inhibition, % at 1 µM; 81% of 5,600 active; AID 652141; in the data active = inhibition above about 10%
Numbers without * were called inactive; / = not tested or not shown; + = active, no number. Cut-off read from the data, not from the text of the source, unless noted: active = inhibition above about 27%; inactive = the rest.

SMILES | Mtb betalactam | Mtb FBA inh | GDH-TPI counter-1 | UGM FP inh | RecA intein inh | Rv3671c inh | Mtb FBA confirm | GDH-TPI counter-2
CCNCC(=O)N1c2ccccc2CCc2ccc(NC(=O)OCC)cc21 | 3 | 1 | 10 | -3 | 5 | 7 | / | /
COc1ccc(CCNC(=O)C(=O)NCC2CCCN2S(=O)(=O)c2ccccc2)cc1OC (stereo not given) | -9 | -1 | 9 | 4 | -1 | -8 | / | /
O=[N+]([O-])c1cccc(S(=O)(=O)NCCCn2ccnc2)c1 | 4 | 2 | 1 | -1 | -1 | -3 | / | /
OCc1ccccc1-c1cnc2cccnn12 | / | 105* | 9 | / | / | / | 113* | 86*
S=c1[nH]nc(-c2ccccc2)n1/N=C/c1ccc(-c2ccccc2Cl)o1 | 5 | -5 | 28 | -2 | 6 | -8 | / | /
Cc1cc(C)c(C#N)c(N2CCOCC2)n1 | -2 | 25 | 8 | 2 | 1 | 3 | / | /
COc1ccc(COCC(O)CN2CCC(CN3C(=O)c4cccc5cccc(c45)C3=O)CC2)cc1OC (stereo not given) | 92 | 30* | 14 | -3 | 0 | -9 | -1 | -2
CCOC(=O)c1cnc2c(-c3ccc(F)cc3)cnn2c1C(F)(F)F | / | 74* | 13 | / | / | / | 17 | 7
CC(C)C(=O)Nc1ccc2c(c1)C(=O)NC2=O | -3 | 46* | 4 | 1 | 0 | 9 | 15 | 13*
Cc1c(C)c2ccc(OCC(=O)N[C@@H](Cc3ccccc3)C(=O)O)cc2oc1=O | 2 | 77* | 12 | 2 | 4 | -2 | 95* | 81*
S=c1[nH]c(-c2ccccc2)cn1/N=C/c1cccnc1 | -6 | 34* | 18 | -1 | -1 | 7 | 94* | 85*
CCCCN(CC)CCNC(=O)c1cc2c(=O)[nH]c3ccc(C)cc3c2s1 | 0 | 36* | 14 | 0 | 0 | -6 | 59* | 46*
COc1ccc(OC)c(N)c1 | -1 | -1 | 9 | 1 | 9 | 18 | / | /
Nc1c(S(=O)(=O)c2cccs2)c2nc3ccccc3nc2n1Cc1ccccc1 | -1 | 54* | 18 | 2 | -2 | -18 | 0 | -3
COc1ccc(-c2coc3cc(O)ccc3c2=O)cc1OC | -5 | 17 | 21 | 0 | 0 | -3 | / | /
COc1ccc(/C=C/c2c(-c3ccc(OC)cc3)oc3cccnc23)cc1 | 4 | 41* | 12 | 0 | -2 | -3 | 4 | -2
Cc1ccc2c(c1)sc1nncn12 | / | -1 | -1 | / | / | / | / | /
Cc1cccn2c(=O)c3cc(C(=O)NCCCOC(C)C)sc3nc12 | -2 | 103* | 23 | 0 | -16 | 1 | 4 | 2
Cc1nc(NC(=O)CCc2ccccc2)sc1C | -7 | 1 | 3 | -1 | / | -6 | / | /
CN(C)S(=O)(=O)c1ccc2nc(NC(=O)c3cccs3)sc2c1 | 10 | 10 | 30 | 0 | -3 | -8 | / | /
Cc1ccc(C2C=C(c3ccccc3OC(F)F)Nc3ncnn32)cc1 (stereo not given) | -11 | 32* | 13 | 0 | -115 | -9 | 70* | 68*
Cc1ccc(-c2cc(C(=O)NCCCN3CCOCC3)c3ccccc3n2)cc1 | -2 | 50* | 13 | 1 | -11 | -4 | 7 | -5
CCC(=O)Nc1ccc2c(c1)C(=O)N(C)C2=O | -4 | 27* | 16 | -3 | -5 | 10 | 15 | 6
CCCS(=O)(=O)NC(=O)C1(C)CCN(C(=O)Cc2ccc(OC)cc2)C1 (stereo not given) | / | 4 | 4 | / | / | / | / | /
CCC(=O)Nc1c(C)nn(-c2ccc(C)c(C)c2)c1C | 4 | 3 | 2 | 2 | -4 | 0 | / | /
SMILES | Mtb betalactam | Mtb FBA inh | GDH-TPI counter-1 | UGM FP inh | RecA intein inh | Rv3671c inh | Mtb FBA confirm | GDH-TPI counter-2
N#Cc1c(N)n(-c2cccc(O)c2)c2nc3ccccc3nc12 | 100 | 84* | 20 | 0 | -217 | -2 | + | +
CC1=CC(=O)Nc2ncccc2O1 | / | 61* | 19 | / | / | / | 84* | 76*
COc1cccc(-c2ccc(C#N)c(=O)[nH]2)c1 | -3 | 111* | 19 | 0 | -1 | -6 | + | +
CC1(C)CC(=O)c2cc(OCC(=O)N3CCCCCC3)ccc2O1 | / | 46* | 0 | -2 | -6 | 0 | 88* | 95*
S=c1[nH]c(-c2ccccc2)cn1/N=C/c1cccs1 | -1 | 31* | 40* | 0 | 0 | 4 | 152* | 126*
Cc1ccc(C)c(C(=O)Cn2ncc(Cl)c(Cl)c2=O)c1 | 98 | 2 | 6 | 3 | 19 | -8 | / | /
CN1CC(=O)N(CC(=O)Nc2ccc(OCc3ccccc3)cc2)C1=O | 0 | 4 | -4 | 4 | / | 3 | / | /
CC1CCCN(C(=O)c2ccc(NS(=O)(=O)c3cccc([N+](=O)[O-])c3)cc2)C1 (stereo not given) | 2 | -2 | -3 | 0 | 0 | -4 | / | /
Cc1ccc(S(=O)(=O)NCCc2cn3nc(C)c(C)nc3n2)cc1C | 5 | 64* | 16 | -2 | -57 | -11 | 159* | 159*
NC(=O)C1CCN(C(=O)C2CCC(=O)N(C3CCCCCC3)C2)CC1 (stereo not given) | -12 | 1 | -2 | -2 | 1 | -3 | / | /
Cc1ccc(-n2nc(C)c3c(C)c(CCC(=O)NCCCOC(C)C)c(C)nc32)cc1 | 5 | 25 | 10 | -4 | -1 | / | / | /
CCCc1nc2ccc(C)cn2c1Cc1cccc(F)c1 | / | 28* | / | / | / | / | 43* | 31*
CCCCc1cc(=O)oc2cc(OC(C)C(=O)NCCN3CCOCC3)c(Cl)cc12 (stereo not given) | 6 | 9 | 20 | -1 | 0 | -3 | / | /
COc1ccc(N(C)C(=O)CCC(=O)Nc2ccc3nc(N4CCOCC4)cc(C)c3c2)c(OC)c1 | 4 | 14 | 6 | 0 | -2 | -6 | / | /
Cc1c(C(=O)NCc2nnc(-c3ccccc3)o2)oc2c(F)cccc12 | -5 | 2 | 3 | 0 | 0 | / | / | /
Cc1cccnc1NC(=O)Nc1cccc2ccccc12 | 32 | 56* | -2 | 0 | 1 | -6 | 90* | 73*
Cc1ccc(C)c(C2NC(=O)c3ccccc3N2)c1 (stereo not given) | 5 | 63* | 7 | -2 | -5 | -1 | 93* | 72*
Cc1ccc2cc(-c3noc(C(C)(C)C)n3)c(=O)[nH]c2c1 | -21 | 30* | 15 | 3 | -6 | 2 | 65* | 58*
CCCCn1c(-c2ccc(OC)cc2)nc2c(=O)n(C)c(=O)[nH]c21 | 5 | 58* | -4 | -2 | -1 | 1 | 107* | 106*
Cc1cc(NC(=O)NCc2ccccc2)c(=O)n(Cc2ccc(F)cc2)c1 | 2 | 28* | 15 | 0 | -40 | 1 | 98* | 83*
